# Values joined by “and” are separate entries in the source; they are usually repeats but may differ in a detail not shown here. Equal entries are not always repeated. Active and inactive are the calls of the source. The call rests on the fitted dose curve. Non-standard residues stand in square brackets, D forms with d. Residues, ends and D or L forms follow the SMILES beside them.
# Molecular target: Glucocorticoid receptor (Homo sapiens) (UniProt P04150)
# Test: GR-EFC Redistribution (AID 451)
# Settings: CHO-K1 GR-EFC translocation, beta-gal luminescence, 2 h
# From the text: NIH Molecular Libraries Screening Centers Network [MLSCN]
# NIH Chemical Genomics Center [NCGC]
# The glucocorticoid receptor (GR) is a cytoplasmic receptor that belongs to the nuclear receptor family of ligand-dependent transcription factors. Upon glucocorticoid binding to its receptor, the glucocorticoid-GR complex translocates into the nucleus, where it binds as a dimer to specific DNA sequences (glucocorticoid response elements), enhancing or suppressing transcription of a wide variety of glucocorticoid-responsive genes. In addition to their important roles in normal physiology and metabolism, glucocorticoids are administered exogenously as treatments for a wide variety of allergic, autoimmune, and neoplastic conditions. Identification of compounds that modulate aspects of GR signalling would be useful in dissecting glucocorticoid response pathways as well as developing GR modulators with more targeted clinical effects.
# Traditionally, GR modulators have been identified using receptor binding or direct transactivation assays. However, assays for glucocorticoid-dependent nuclear translocation can also be used to screen for compounds affecting GR signaling.
# Immunocytochemical staining has been used to assay for GR translocation, but is not suitable for high throughout screening due to the multiple reagent addition and wash steps required. Recently, a novel cell-based GR assay in Enzyme Fragment Complementation (EFC) format was developed by DiscoveRx (Fremont, CA). The assay uses EFC of b-galactosidase (b-gal) as an indicator of GR-translocation in engineered CHO-K1 biosensor cells. The enzyme acceptor (EA) fragment of b-gal resides in the nucleus , as designed through the use of a proprietary set of sequence additions and modifications. The small peptide enzyme donor (ED) fragment of b-gal is fused directly to the C-terminus of GR, and is localized in the cytoplasm is the absence of receptor signaling. Upon binding to a GR ligand, the complex translocates to the nucleus, where intact enzyme activity is restored by complementation and b-gal activity is detected. We optimized this GR-EFC assay in homogenous 1536-well plate assay format for high throughput screening.
# NCGC Assay Protocol Summary:
# CHO-K1 cells stably expressing NLS-enzyme acceptor fragment (EA) of b-gal and GR-enzyme donor (ED) fragment of b-gal were maintained in F12 medium (Invitrogen, Carlsbad, CA) at 37 Celsius degrees under a humidified atmosphere containing 5% CO2 and 95% air. The medium contained 10% FBS, 2 mM L-glutamine, 50 U/ml penicillin 50 ug/ml streptomycin, and 250 ug/ml hygromycin and 500 ug/ml G418 (Invitrogen).
# GR-translocation was measured beta-gal enzyme activity using the PathHunter Detection Kit containing cell membrane permeablizing reagent and beta-gal substrate (DiscoveRx, Fremont, CA). All compounds were screened as titrations from 0.6 nM to 46 uM final concentration. The assay was performed in 1536-well format as follows:
# 5 uL cell suspension (1,000 cells)/well
# Incubation at 37 Celsius degrees for two hours
# 1.25 uL 1X detection buffer from the kit supplied by DiscoveRx
# Incubation at room temperature for one hour
# Read plate in luminescence mode in ViewLux plate reader (PerkinElmer)
# Keywords: NIH Roadmap, MLSCN, MLI, MLSMR, GR-EFC, GREFC, qHTS, NCGC
# Potency means the concentration at half of the fitted maximal effect.
# Sequence of Glucocorticoid receptor (Homo sapiens) (P04150 whole entry, looked up): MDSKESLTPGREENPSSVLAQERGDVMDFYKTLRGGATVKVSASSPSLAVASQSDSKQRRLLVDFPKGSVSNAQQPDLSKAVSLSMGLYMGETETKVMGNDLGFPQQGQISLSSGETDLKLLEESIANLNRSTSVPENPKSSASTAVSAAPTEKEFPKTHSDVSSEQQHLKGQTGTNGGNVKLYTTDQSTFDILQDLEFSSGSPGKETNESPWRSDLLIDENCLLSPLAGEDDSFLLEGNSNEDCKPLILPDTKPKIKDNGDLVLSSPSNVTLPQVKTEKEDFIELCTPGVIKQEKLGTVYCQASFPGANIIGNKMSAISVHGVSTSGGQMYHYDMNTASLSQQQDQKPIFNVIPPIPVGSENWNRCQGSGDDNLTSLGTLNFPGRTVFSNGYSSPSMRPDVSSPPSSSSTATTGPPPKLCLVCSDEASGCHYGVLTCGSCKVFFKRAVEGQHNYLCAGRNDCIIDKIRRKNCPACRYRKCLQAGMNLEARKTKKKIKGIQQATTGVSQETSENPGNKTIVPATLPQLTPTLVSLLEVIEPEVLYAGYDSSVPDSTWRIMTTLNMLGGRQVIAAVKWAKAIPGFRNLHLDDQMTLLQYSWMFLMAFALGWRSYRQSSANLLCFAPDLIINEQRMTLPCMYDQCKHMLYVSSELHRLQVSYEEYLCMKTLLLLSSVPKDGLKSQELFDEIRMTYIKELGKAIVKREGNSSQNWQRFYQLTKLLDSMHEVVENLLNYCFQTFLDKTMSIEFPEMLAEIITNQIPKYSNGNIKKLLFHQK
row,SMILES,Potency
1,C1CCC(N=C(NC23CC4CC(CC(C4)C2)C3)N2CCOCC2)CC1,> 46 µM (inactive)
2,Fc1ccc(C(c2ccc(F)cc2)N2CCN(C/C=C\c3ccccc3)CC2)cc1,> 46 µM (inactive) and > 20.6 µM (inactive)
3,O=C1c2ccccc2C(Cc2ccncc2)(Cc2ccncc2)c2ccccc21,> 46 µM (inactive)
4,CC(N)=NCCCC[C@H](N)C(=O)O,> 46 µM (inactive)
5,Clc1cccc(C=NC=Nc2cccc(Cl)c2)c1,> 46 µM (inactive)
6,CC(C)NC[C@@H](O)COc1cccc2[nH]ccc12,> 46 µM (inactive) and > 20.6 µM (inactive)
7,CN1CCc2cc3c(cc2[C@@H]1[C@@H]1C(=O)Oc2c1ccc1c2OCO1)OCO3,> 46 µM (inactive)
8,Oc1cc2c(cc1O)[C@H](c1ccccc1)CNCC2,> 46 µM (inactive)
9,CN1Cc2c(C(=O)OC(C)(C)C)ncn2-c2ccsc2C1=O,> 46 µM (inactive)
10,Clc1ccccc1CNCC1CCC(CNCc2ccccc2Cl)CC1 (stereo not given),> 46 µM (inactive)
11,CN1CCN(CCc2ccc(Cl)c(Cl)c2)CC1,> 46 µM (inactive)
12,N[C@H](CCC(=O)NCC(=O)O)C(=O)O,> 46 µM (inactive)
13,O=C1CC[C@H](N2C(=O)c3ccccc3C2=O)C(=O)N1,> 46 µM (inactive) and > 20.6 µM (inactive)
14,CCCCC(=O)NCCc1c(Cc2ccccc2)[nH]c2ccccc12,> 46 µM (inactive)
15,c1ccc2cc(C3=NCCN3)ncc2c1,> 46 µM (inactive)
16,Fc1ccc([C@H]2CCNC[C@H]2COc2ccc3c(c2)OCO3)cc1,> 46 µM (inactive)
17,CC(C)[C@@H]1C(=O)N(S(C)(=O)=O)[C@H]2CCN(C(=O)/C=C\CN3CCCCC3)[C@@H]12,> 46 µM (inactive)
18,CCn1c(=O)[nH]c2ccccc21,> 46 µM (inactive)
19,Cc1c[nH]c(=O)n(CCCN2CCN(c3ccccc3OCC(F)(F)F)CC2)c1=O,> 46 µM (inactive)
20,CNC(=O)[C@H]1O[C@H](n2cnc3c(NCc4cccc(I)c4)ncnc32)[C@@H](O)[C@@H]1O,> 46 µM (inactive)

row,SMILES,Potency
1,Nc1nc2c(nc(Br)n2[C@@H]2O[C@H]3COP(=O)(O)O[C@H]3[C@@H]2O)c(=O)[nH]1,> 46 µM (inactive)
2,NC(N)=Nc1ccc(Cl)cc1,> 46 µM (inactive)
3,O=C(O)[C@H]1CN[C@H](C(=O)O)C1,> 46 µM (inactive)
4,Cn1ccc2cc(NC(=O)Nc3cccnc3)ccc21,> 46 µM (inactive)
5,OC[C@H]1NC[C@H](O)[C@@H](O)[C@H]1O,> 46 µM (inactive)
6,Cc1cc(C)cc(C(=O)N(C)[C@H](Cc2ccc(-c3ccccc3)cc2)C(=O)N[C@@H](Cc2c[nH]c3ccccc23)C(=O)O)c1,> 46 µM (inactive)
7,N[C@@H](CO)C(=O)O,> 46 µM (inactive)
8,CCCCCCc1c(C[C@H](N)C(=O)O)o[nH]c1=O,> 46 µM (inactive)
9,O=C(NCCCN1CCCCCC1)[C@@H](c1ccccc1)C1CCCCC1,> 46 µM (inactive)
10,CSCC[C@H](C=O)NC(=O)[C@H](CC(C)C)NC(=O)[C@H](CC(C)C)NC(C)=O (Ac-Leu-Leu-[dM]-aldehyde),> 46 µM (inactive)
11,COc1ccccc1N1CCN(CCCCN2C(=O)CCC2=O)CC1,> 46 µM (inactive)
12,O=C(O)c1c(Br)c(Br)c(Br)c(Br)c1C1c2ccc(O)cc2Oc2cc(O)ccc21,> 9.22 µM (inactive)
13,CC(C)=CCC/C(C)=C/CC/C(C)=C/CSc1ccccc1C(=O)O,> 46 µM (inactive)
14,Clc1cccc(Nc2nnc(-c3ccccc3)c3ccccc23)c1,> 46 µM (inactive)
15,Cn1cnc2c(NC3CCCC3)ncnc21,> 46 µM (inactive)
16,CCC(C)(C)N=C(NC#N)Nc1cccnc1,> 46 µM (inactive)
17,C[C@@H]([C@H](O)c1ccc(O)cc1)N1CCC(Cc2ccccc2)CC1,> 46 µM (inactive) and > 20.6 µM (inactive)
18,CC(=O)N[C@@H](C(=O)O)C(C)(C)SN=O,> 46 µM (inactive)
19,OCCNCCCOc1cccc(Cl)c1Cl,> 46 µM (inactive)
20,NCCC(=O)O,> 46 µM (inactive)

# Reference: PubChem BioAssay (NCATS)
